According to paper PMC10668032, “Altered binding affinity of SIX1-Q177R correlates with enhanced WNT5A and WNT pathway effector expression in Wilms tumor”:
Over roughly 33,000 sequences, “e-score” has its median near -0.053; the highest 2% begin near 0.38. The sample holds the highest values, similar sequences and a random draw of the others, so the mix is not that of the screen.

target: T1, SIX1 homeodomain (reference allele) (human, UniProt Q15475 108-198); assay: universal protein binding microarray; Universal all-10-mer PBM (8x60K, AMADID 030236), 300 nM GST-tagged protein, Alexa Fluor 488 anti-GST; buffer, salt, pH and temperature not stated (as in Berger); high values mean tight binding; details: protein: ivt; tags: N-terminal GST; dsDNA, one strand shown
T1 sequence: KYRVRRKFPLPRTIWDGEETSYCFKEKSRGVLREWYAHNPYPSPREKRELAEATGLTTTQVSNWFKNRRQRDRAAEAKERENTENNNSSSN
How it was run: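 Binding was expressed as 8-mer E-scores calculated with the Universal PBM Analysis Suite. The GST-tagged homeodomains, made by in vitro transcription/translation, were applied in duplicate at 300 nM final concentration to universal 'all 10-mer' protein binding microarrays (8×60K format).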

Row | Sequence | binding signal
1 | ATACGGGA | 0.367 ± 0.0155 E-score
2 | ATCCAACA | 0.293 ± 0.0336 E-score
3 | ATCATCAC | 0.228 ± 0.00571 E-score
4 | GATATCCC | 0.487 ± 0.00837 E-score
5 | ATCTGTGC | 0.153 ± 0.0364 E-score
6 | ACTATCAA | 0.253 ± 0.0636 E-score
7 | AGTGGTAT | 0.35 ± 0.0207 E-score
8 | AATATCGC | 0.299 ± 0.0725 E-score
9 | CAACACCG | 0.268 ± 0.021 E-score
10 | ATTACCCC | 0.177 ± 0.0101 E-score
11 | ATGGATAA | 0.212 ± 0.00686 E-score
12 | TCCTATCA | 0.307 ± 0.0417 E-score
13 | AGTATACA | 0.294 ± 0.0103 E-score
14 | GAAGGATA | 0.268 ± 0.0478 E-score
15 | CAGATCAC | 0.3666 ± 0.00216 E-score
16 | TATTGCGA | 0.232 ± 0.0343 E-score
17 | CGGAGATA | 0.314 ± 0.0255 E-score
18 | CCCAGATA | 0.302 ± 0.0141 E-score
19 | CATAATCC | 0.3 ± 0.0272 E-score
20 | CGATCTAG | 0.1577 ± 0.00153 E-score
21 | CGTATTAC | 0.26 ± 0.0203 E-score
22 | ATTGTATC | 0.367 ± 0.0214 E-score

Row | Sequence | binding signal
23 | TCACCCGA | 0.157 ± 0.0682 E-score
24 | GATAGCCC | 0.303 ± 0.0137 E-score
25 | AGATCGCG | 0.22 ± 0.0358 E-score
26 | AGATATTC | 0.219 ± 0.06 E-score
27 | CCGGATGA | 0.275 ± 0.0448 E-score
28 | ATCCCTCA | 0.312 ± 0.0176 E-score
29 | CACACCGC | 0.164 ± 0.108 E-score
30 | CCGATCCG | 0.428 ± 0.0349 E-score
31 | CTTATACC | 0.275 ± 0.0521 E-score
32 | AAGGTATC | 0.472 ± 0.0103 E-score
33 | TAGTGAGA | 0.203 ± 0.0506 E-score
34 | GAATGATC | 0.306 ± 0.0507 E-score
35 | GGTATCAC | 0.497 E-score
36 | GAGGAATA | 0.21 ± 0.0309 E-score
37 | ACTATACG | 0.247 ± 0.0175 E-score
38 | GGGATAAC | 0.303 ± 0.0153 E-score
39 | AACACCAC | 0.255 ± 0.026 E-score
40 | TATTATGA | 0.207 ± 0.134 E-score
41 | CGATATGC | 0.428 ± 0.00624 E-score
42 | ATCCATGA | 0.273 ± 0.0349 E-score
43 | GAATCCGA | 0.188 ± 0.0166 E-score
44 | GACCATGA | 0.216 ± 0.0376 E-score

Row | Sequence | binding signal
45 | AGGATCAT | 0.38 ± 0.0194 E-score
46 | CGGATTCC | 0.247 ± 0.00447 E-score
47 | ATGCACTA | 0.159 ± 0.065 E-score
48 | TCATATCA | 0.418 ± 0.0507 E-score
49 | GAAATACC | 0.1851 ± 0.00123 E-score
50 | CTAGTATC | 0.388 ± 0.0365 E-score
51 | GTGATCCA | 0.377 ± 0.0369 E-score
52 | CTTGATAC | 0.442 ± 0.0251 E-score
53 | CTGGATCA | 0.326 ± 0.0378 E-score
54 | ATATACTC | 0.354 ± 0.0664 E-score
55 | GGATATCC | 0.4671 ± 0.00165 E-score
56 | AAGTATTA | 0.254 ± 0.109 E-score
57 | ATTGGGGG | 0.152 ± 0.0367 E-score
58 | CGTAACAC | 0.205 ± 0.0442 E-score
59 | ATAGTATC | 0.426 ± 0.0263 E-score
60 | TAGTGTGA | 0.184 ± 0.00834 E-score
61 | AGTATCTA | 0.347 ± 0.0371 E-score
62 | ATCACCGG | 0.291 ± 0.0263 E-score
63 | AGGGGTAG | 0.214 ± 0.0325 E-score
64 | CCGAAACC | 0.185 ± 0.0211 E-score
65 | ATGGTGTG | 0.183 ± 0.0828 E-score
66 | ATATGCCG | 0.211 ± 0.0327 E-score

Row | Sequence | binding signal
67 | AGTATCGG | 0.4293 ± 0.0041 E-score
68 | GTATTACA | 0.227 ± 0.0055 E-score
69 | ATCGTCTG | 0.162 ± 0.0451 E-score
70 | GCTATACC | 0.284 ± 0.0448 E-score
71 | AGGCCGAT | 0.153 ± 0.00796 E-score
72 | GCCGATCC | 0.352 ± 0.0357 E-score
73 | GGATATGA | 0.356 ± 0.0113 E-score
74 | GACCGATA | 0.352 ± 0.0178 E-score
75 | TATTGAGA | 0.237 ± 0.0198 E-score
76 | GAGCTGGA | 0.177 ± 0.0153 E-score
77 | GTATCAAA | 0.452 ± 0.0436 E-score
78 | GATATCCA | 0.452 ± 0.0127 E-score
79 | GCGATACC | 0.4835 ± 0.00434 E-score
80 | GATCGTGC | 0.276 ± 0.0195 E-score
81 | AGTACACC | 0.209 ± 0.0287 E-score
82 | TACCCCCA | 0.243 ± 0.0116 E-score
83 | GTATCACA | 0.476 ± 0.00651 E-score
84 | CCCGTCTC | 0.205 ± 0.0534 E-score
85 | ATATAGCA | 0.248 ± 0.0375 E-score
86 | ATATACAA | 0.27 ± 0.0205 E-score
87 | AGGGGGTG | 0.186 ± 0.0209 E-score
